Data on one compound can be found in PubChem BioAssay (NCATS).

The target of assay [1] is Furin (Homo sapiens) (UniProt P09958). Nature of the assay: Furin counterscreen qHTS for Zika virus inhibitors (AID 1347149).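 Further: purified recombinant full-length human furin enzyme at 5 nM; fluorescence gain from furin cutting a BOC-RVRR-AMC peptide substrate over 15 min; top concentration of the series differs between compounds; nearly all actives have a fitted effect of over 70% in size.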 The method in brief: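 Fluorogenic cleavage of BOC-RVRR-AMC (2 microM final, Km ~15 µM) was monitored (ex 340, em 450 nm) at 37C after 15 min RT preincubation of 5 nM furin with compounds in HEPES pH 7.0 buffer with CaCl2 and Triton X-100. Percent inhibition was fitted to a 4-parameter Hill curve.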
On the technique in general: A counterscreen serves to expose hits that act by an unwanted route or on another target.

Assay [2] relates to Zika virus NS2B-NS3 protease (unlinked). The assay can be described thus: Optimization of GU AMC qHTS for Zika virus inhibitors: Unlinked NS2B-NS3 protease assay (AID 1347151). Further: series mostly up to about 52 µM; nearly all actives have a fitted effect of over 80% in size. The gist of the method: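 In this qHTS, compounds acted on 25 nM unlinked Zika NS2B–NS3 in pH 8.0 Tris/Tween buffer. Cleavage of an AMC peptide ran 15 min at room temperature, to about 20% conversion.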

Assay [3] in a line: Vero cells viability qHTS for Zika virus inhibitors (AID 1347167). The gist of the method: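 Cells seeded at 2.5 x 10^5 cells/mL in DMEM with 4% FBS and attached overnight at 37 degrees C, then exposed to compound for 24 to 48 hours. Viability read as ATP content by CellTiter Glo luminescence.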
A short description of assay [4]: Tertiary RLuc qRT-PCR qHTS assay for Zika virus inhibitors (AID 1347169). Further: potency means the concentration at half of the fitted maximal effect; nearly all actives have a fitted effect of over 55% in size. The method in brief: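 Inhibition of ZIKV-RLuc replication in Vero cells, read as Renilla luminescence 1-1.5 hrs after live-cell substrate addition, following 48-72 hrs infection at MOI 1-2 in presence of compound.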
For orientation: Quantitative PCR measures a nucleic acid by following its amplification.

Each structure is given as a SMILES string. Results filed as inconclusive are left out. A call without a number means that no potency is given here. Active and inactive are the calls of the source. The call rests on the fitted dose curve; in most records, active means well fitted curve in the direction sought with a large enough effect; inconclusive means small, poorly fitted or top-dose-only effect, or another doubt; inactive means no such curve, though single readings can be large; an effect the other way counts as inactive or inconclusive.

Sequence of Furin (Homo sapiens) (P09958 whole entry, looked up): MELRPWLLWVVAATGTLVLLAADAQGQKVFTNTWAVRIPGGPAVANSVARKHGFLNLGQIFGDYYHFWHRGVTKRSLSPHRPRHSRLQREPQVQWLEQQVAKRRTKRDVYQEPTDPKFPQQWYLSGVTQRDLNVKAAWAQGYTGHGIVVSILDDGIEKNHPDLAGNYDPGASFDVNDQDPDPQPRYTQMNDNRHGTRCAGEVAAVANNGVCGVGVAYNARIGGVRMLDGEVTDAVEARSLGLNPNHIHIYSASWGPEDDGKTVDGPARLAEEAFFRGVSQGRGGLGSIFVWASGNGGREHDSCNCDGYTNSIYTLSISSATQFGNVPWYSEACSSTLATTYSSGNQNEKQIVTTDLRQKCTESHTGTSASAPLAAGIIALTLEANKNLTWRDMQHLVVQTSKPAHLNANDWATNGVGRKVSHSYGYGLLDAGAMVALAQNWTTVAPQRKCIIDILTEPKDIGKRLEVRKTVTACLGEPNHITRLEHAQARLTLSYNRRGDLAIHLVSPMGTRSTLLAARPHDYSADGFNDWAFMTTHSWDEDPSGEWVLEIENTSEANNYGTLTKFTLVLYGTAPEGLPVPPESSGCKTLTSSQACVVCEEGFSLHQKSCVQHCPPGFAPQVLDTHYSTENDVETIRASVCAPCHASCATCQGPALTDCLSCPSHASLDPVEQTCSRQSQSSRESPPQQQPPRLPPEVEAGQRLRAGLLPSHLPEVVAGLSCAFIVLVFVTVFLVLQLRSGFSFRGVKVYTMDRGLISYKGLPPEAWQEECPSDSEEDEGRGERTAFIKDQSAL

Regarding `CC1OC(O[C@H]2C[C@@H](O)[C@]3(CO)[C@H]4[C@H](O)C[C@]5(C)[C@@H](C6=CC(=O)OC6)CC[C@]5(O)[C@@H]4CC[C@]3(O)C2)C(O)C(O)C1O` (some centres undefined), the Potency result in assay [1] and in assay [3] was “inactive” in each case. In assay [2], the compound was classed as inactive. Besides, the Potency in assay [4] was 147 nM (active).
